In the supplement of paper PMC11865577:

Test system: SARS-CoV-2 low-rank motif (SARS-low)
Test: normalised indicator fluorescence (fraction of RNA + indicator signal without compound); higher = less displacement of indicator (weaker competition)
Conditions: compound concentration: 5 uM, 30 min
Outline: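 Values are ratios: indicator fluorescence, less a buffer-plus-indicator blank, over the RNA-plus-indicator signal with no compound, as the mean of two independent experiments. This displacement screen used TO-PRO-1 or TO-PRO-3 with RNA in 96-well plates, in 20 mM phosphate pH 7.0, 20 mM NaCl, 80 mM KCl. Compounds went in at about 5 uM final, and readings were taken after 30 min on an Infinite 200 PRO at 485 or 620 nm excitation.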

[1] = indicator: TO-PRO-1 0.1 uM, RNA concentration: 0.1 uM
[2] = indicator: TO-PRO-3 0.5 uM, RNA concentration: 0.5 uM

Row | Structure (SMILES) | normalised indicator fluorescence [1] | normalised indicator fluorescence [2]
1 | CN1CCN(c2nc(C3=C(c4c[nH]c5ccccc45)C(=O)NC3=O)c3ccccc3n2)CC1 [Sotrastaurin] | 1.4 | 1.29
2 | COc1c(C)cnc(Cn2cnc3c(Cl)nc(N)nc32)c1C | 1.13 | 1.17
3 | O=c1ccc2ccc(O)c(O)c2o1 [Daphnetin] | 1.04 | 0.935
4 | Cc1cccc(CC(=O)N2CCc3c2ccc(-c2cn(C)c4ncnc(N)c24)c3F)n1 | 1.06 | 1.05
5 | OC[C@H]1O[C@@H](Oc2ccc(O)cc2)[C@H](O)[C@@H](O)[C@@H]1O [Arbutin] | 1.1 | 1.25
6 | C/C1=C/CC[C@H](C)C(=O)C[C@@H](C(C)C)C(=O)C1 [Curdione] | 1.15 | 1.1
7 | CO[C@@H]1[C@H](N(C)C(=O)c2ccccc2)C[C@H]2O[C@]1(C)n1c3ccccc3c3c4c(c5c6ccccc6n2c5c31)C(=O)NC4 [Midostaurin] |  | 1.35
8 | COc1nc(-c2ccc3c(c2)OCO3)n(-c2ccc(NC(=O)CSc3ccccc3)cc2)n1 [SecinH3] | 1.55 | 0.816
9 | CC(=O)Oc1c(C)c(C)c2c(c1C)CCC(C)(CCC[C@H](C)CCC[C@H](C)CCCC(C)C)O2 (stereo partly specified) [Vitamin E Acetate] | 1.05 | 1.21
10 | CC(=O)O[C@H]1C[C@@]2(C)[C@@H](C[C@@H](O)[C@H]3[C@@]4(C)CC[C@@H](O)[C@@H](C)[C@@H]4CC[C@@]32C)/C1=C(\CCC=C(C)C)C(=O)O [Sodium fusidate] | 1.11 | 1.04
11 | CC(C)N(CCCCOCC(=O)NS(C)(=O)=O)c1cnc(-c2ccccc2)c(-c2ccccc2)n1 [Selexipag] | 1.21 | 1.13
